This passage reports outcome and activity change, negative = cytotoxicity results from PubChem BioAssay (Tox21).

Records with an inconclusive call do not appear. Calls of active or inactive are those of the source. Calls follow the shape of the dose curve; as a rule, active = well fitted cell-killing curve with a large enough effect in the repeat runs; inconclusive = weak or mixed curves, or effect the other way; inactive = no such curve, though single readings can be large or run the other way. Positions of bridges follow the written chain, without caps; N, C: chain ends. Non-standard residues stand in square brackets, D forms with d. Residues, ends and D or L forms follow the SMILES beside them. hArg = N=C(N)NCCCC[C@H](N)C(=O)O; Mpa = O=C(O)CCS
% is scaled to controls: 0 for no effect and ±100 for the full control effect.

The assay can be described thus: qHTS assay to identify small molecule agonists of the estrogen receptor alpha (ER-alpha) signaling pathway in the presence of an antagonist - cell viability counter screen (AID 1259386). Also: nearly all actives have a fitted effect of over 30% in size. The note with it: VM7Luc4E2 viability, CellTiter-Fluor fluorescence, 22 h; series mostly up to 92.4 µM. The text has this:
National Center for Advancing Translational Sciences [NCATS]
NIH Chemical Genomics Center [NCGC]
U.S. Environmental Protection Agency [EPA]
National Institutes of Environmental Health Sciences [NIEHS]
National Toxicology Program [NTP]
U.S. Food and Drug Administration [FDA]
Estrogen receptor (ER), a member of nuclear hormone receptor plays an important role in development, metabolic homeostasis and reproduction. Two subtypes of ER, ER-alpha and ER-beta, have similar expression patterns with some uniqueness in both types. Endocrine disrupting chemicals (EDCs) and their interactions with steroid hormone receptors like ER causes disruption of normal endocrine function. Therefore, it is important to understand the effect of environmental chemicals in ER signaling pathway. For identifying ER agonists, VM7Luc4E2 cell line has been used in the current assay.
VM7Luc4E2 cell line (provided by Denison MS, University of California) endogenously expresses full-length ER-alpha and is stably transfected with a plasmid containing four estrogen responsive elements (ERE) upstream of a luciferase reporter gene. This current screening for measuring luciferase reporter gene activity using VM7Luc4E2 cells against Tox21 10K library collection is a confirmation study on agonist mode screening in presence of ER-antagonist (ICI-182,780) at 10.0nM final concentration. The cytotoxicity of the compounds was tested in parallel by measuring the cell viability using CellTiter-Fluor assay system (Promega, Madison, WI) in the same wells.
Tox21 Assay Protocol Summary:
VM7Luc4E2 cells were cultured in phenol red free assay medium containing 10% charcoal stripped FBS for 5 days prior to the assay. The cells were dispensed at 4,000 cells in 4uL of assay medium per well into white wall/solid-bottom 1536-well plates (Corning Life Sciences, Corning, NY) using a Multidrop Combi (Thermo Fisher Scientific Inc., Waltham, MA) dispenser. After the assay plates were incubated at 37C and 5% CO2 for 24hr, 1uL of 10.0nM (final concentration) ICI-182,780 or assay buffer was added using two separate tips of Flying Reagent Dispenser (FRD, Aurora Discovery, San Diego, CA). Then 23nL of compounds dissolved in DMSO at 15 concentrations and positive controls or DMSO only was transferred to the assay plates by a Pintool station (Wako, San Diego, CA). The assay plates were incubated at 37C and 5% CO2 for 22hr. After 21hr incubation at 37C, 1uL/well CellTiter-Fluor reagent (Promega Corporation, Madison, WI) was added to each well using FRD and after 1hr incubation at 37C and 5% CO2, the fluorescence signal was measured on ViewLux plate reader (PerkinElmer, Shelton, CT).
Background: qHTS replaces the single test concentration by a dilution series.
For `COC(=O)CCCCC(=O)O`, the outcome was inactive. Same read-out and setting: the value for `CCCCCC(C)O` (stereo not given) was “inactive”. Regarding `NCc1ccc(S(N)(=O)=O)cc1`, the result was inactive. Regarding `C[C@@H](O)C(=O)O`, the outcome was inactive. On the same count and under the same terms, the entry for `CCCCCCCCCCCCCCC(=O)NC(CO)CCCCCCCCCCCCCC` (stereo not given) is “inactive”; for `CCCC(CC)c1ccccc1` (stereo not given) it is “inactive”; for `CC(C)OC(=O)CCC(=O)OC(C)C` it is “inactive”.

With `Cc1cccc(Cl)c1`, the result was inactive.

As to `C[C@H]1[C@@H](c2ccccc2)NC(=O)N1C`, the result was inactive. As for `CO/N=C(/C(=O)N[C@@H]1C(=O)N2C(C(=O)[O-])=C(C[n+]3ccn4ncccc43)CS[C@H]12)c1nsc(N)n1`, the outcome was inactive. Same read-out and setting: the value for `CC(=O)CCc1ccc(OC(C)=O)cc1` was “inactive”; that for `CC1(C)[C@H]2CC[C@](C)(C2)[C@H]1O` was “inactive”; that for `CC(C)CO` was “inactive”. The same measure, in the same setting: the value for `CCC(C)C(C)=O` (stereo not given) was “inactive”; that for `OCC(O)CN1CCN(c2ccccc2)CC1` (stereo not given) was “inactive”; that for `COP(=O)(O)OP(=O)(O)OC` was “inactive”. Regarding `O=C(CCCl)NCCc1ccccc1`, the outcome was inactive. On the same count and under the same terms, the value for `O=C[O][Al]([O]C=O)[O]C=O` was “inactive”. Still for that read-out and setting: the value for `C=CCCCCCCCCC(=O)OCCCC` was “inactive”; that for `CC(CO)(CO)CO` was “inactive”; that for `CCCCCCCCCCOC(C)=O` was “inactive”.

With `COC(C)(OC)OC`, the result was inactive. Still for that read-out and setting: the entry for `C=CCCCC` is “inactive”; for `CC1=C(C(=O)O)N2C(=O)[C@@H](NC(=O)[C@H](N)C3=CCC=CC3)[C@H]2SC1` it is “inactive”. Same read-out and setting: the entry for `CC(=O)C1C(=O)C=C(C)OC1=O` (stereo not given) is “inactive”.

For the molecule `O=C(O)CSCC(=O)NC1CCSC1=O` (stereo not given), the result was inactive. In the case of `CC(Oc1cc(Cl)ccc1Cl)C(=O)O` (stereo not given), the outcome was inactive. In the case of `CC(C)[C@H]1CC[C@H](C)C[C@@H]1O`, the outcome was inactive. As for `NC(=O)[C@@H]1CSSCCC(=O)N[C@@H](CCCCN=C(N)N)C(=O)NCC(=O)N[C@@H](CC(=O)O)C(=O)N[C@@H](Cc2c[nH]c3ccccc23)C(=O)N2CCC[C@H]2C(=O)N1` ([Mpa][hArg]GDWPC-NH2; disulfide 1-7), the result was inactive. With `Cc1ccc(C)c([N+](=O)[O-])c1`, the outcome was inactive. `O=C1c2ccccc2C(=O)c2cc(Cl)ccc21`: the activity change, negative = cytotoxicity is 1.35% [at 8.39 µM] (inactive). `C=CC(=O)OCC1CCCO1` (stereo not given): the outcome was inactive.

`N[C@@H](CSCCCO)C(=O)O`: the activity change, negative = cytotoxicity was -1.24% [at 19 µM] (inactive). As to `O=C(Cn1ccnc1[N+](=O)[O-])NCc1ccccc1`, the result was inactive. As for `CC(C)=CCC/C(C)=C/COC=O`, the outcome was inactive.

Take `CC(C)=CCC[C@@](C)(O)[C@H]1CC=C(C)CC1`: the result was inactive. Still for that read-out and setting: the entry for `CC1c2ccccc2CN1NC(=O)c1ccc(Cl)c(S(N)(=O)=O)c1` (stereo not given) is “inactive”; for `OC1OCCOC1O` (stereo not given) it is “inactive”; for `O=C(O)CCCCCC(=O)O` it is “inactive”. Same read-out and setting: the value for `O=Cc1cc2ccccc2o1` was “inactive”.
